Assay results taken from article PMC4336329 (PLoS ONE, 2015).
Hit rate of the full screen: of about 310,000 compounds, about 14,000 (4.5%) showed an effect of 50% or more. The effect is printed as a negative number. What follows is part of a selection rich in strong results, with near analogues and random picks from the rest.

target: human ether-à-go-go-related gene (hERG) potassium channel (human, UniProt Q12809); test: primary screen, population patch clamp on CHO cells stably expressing hERG; higher = less effect of the substance
Sequence (Q12809 whole entry, looked up): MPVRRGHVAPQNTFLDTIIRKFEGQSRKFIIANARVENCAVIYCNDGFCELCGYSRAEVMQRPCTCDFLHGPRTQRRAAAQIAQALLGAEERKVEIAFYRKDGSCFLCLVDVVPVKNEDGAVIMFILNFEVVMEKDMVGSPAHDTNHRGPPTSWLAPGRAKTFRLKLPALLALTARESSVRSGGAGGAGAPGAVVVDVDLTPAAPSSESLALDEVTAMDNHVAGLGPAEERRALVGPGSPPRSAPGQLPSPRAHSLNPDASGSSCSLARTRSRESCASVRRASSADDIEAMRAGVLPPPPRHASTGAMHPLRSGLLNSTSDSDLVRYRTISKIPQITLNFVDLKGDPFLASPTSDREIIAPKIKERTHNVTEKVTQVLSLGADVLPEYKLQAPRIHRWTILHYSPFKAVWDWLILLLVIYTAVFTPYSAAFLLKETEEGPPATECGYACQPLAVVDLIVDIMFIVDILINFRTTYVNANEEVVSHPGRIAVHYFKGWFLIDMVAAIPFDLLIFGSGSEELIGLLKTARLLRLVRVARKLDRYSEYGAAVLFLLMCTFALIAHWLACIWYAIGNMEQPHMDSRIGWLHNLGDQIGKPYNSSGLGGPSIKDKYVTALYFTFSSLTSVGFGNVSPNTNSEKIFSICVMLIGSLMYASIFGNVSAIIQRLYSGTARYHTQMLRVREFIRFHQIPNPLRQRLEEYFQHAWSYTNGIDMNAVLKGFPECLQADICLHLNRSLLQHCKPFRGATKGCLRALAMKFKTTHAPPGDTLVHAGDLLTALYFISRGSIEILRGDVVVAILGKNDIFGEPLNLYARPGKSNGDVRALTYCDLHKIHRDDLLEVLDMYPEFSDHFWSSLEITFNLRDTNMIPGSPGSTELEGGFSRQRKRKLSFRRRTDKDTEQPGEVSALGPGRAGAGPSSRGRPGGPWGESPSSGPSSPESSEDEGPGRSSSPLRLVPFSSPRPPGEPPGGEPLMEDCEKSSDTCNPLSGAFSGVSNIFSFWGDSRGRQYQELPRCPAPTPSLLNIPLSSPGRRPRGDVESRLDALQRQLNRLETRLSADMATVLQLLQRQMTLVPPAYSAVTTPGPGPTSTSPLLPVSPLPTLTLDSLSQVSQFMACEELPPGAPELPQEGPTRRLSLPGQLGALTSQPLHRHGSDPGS
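Further: peak tail current of the secondary pulse compared with the same well before compound.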

Structure (SMILES) | hERG current change (%, negative = inhibition) at 10uM
COc1cc(NS(=O)(=O)c2ccc(NC(C)=O)cc2)ncn1 | 0.81%
Cc1nc2ccccc2c(=O)n1/N=C/c1ccccc1 | -0.523%
Clc1ccccc1Nc1nnc(-c2ccncc2)s1 | -6.07%
Cn1cc(CN2CCN(c3ncccn3)CC2)c(-c2cccc(Cl)c2)n1 | -20.5%
Cc1ccn2c(-c3n[nH]c(=S)n3C)c(C)nc2c1 | 19.6%
Cc1ccc(C#CC[N+]2(CC#Cc3ccc(C)cc3)CCCCC2)cc1.[Br-] | -106%
O=C(NCCS(=O)(=O)N1CCN(c2ccccc2)CC1)c1ccc(Br)o1 | -5.85%
O=C(Cc1ccccc1)N1CCCC(c2nc(-c3ccc(S(=O)(=O)N4CCCC4)cc3)no2)C1 (stereo not drawn) | -9.11%
OCCC1CN(Cc2cccc3c2OCO3)CCN1Cc1ccccc1 (stereo not drawn) | -3.38%
Nc1cccc(C(=O)Nc2cccc3ncccc23)c1 | 23.8%
O=C(Nc1c2c(nn1-c1ccc(F)cc1)CS(=O)C2)c1ccco1 (stereo not drawn) | -21.4%
COCCCNCCCCOc1ccc(Br)cc1Cl.O=C(O)C(=O)O | -67.1%
Cc1c(CCC(=O)O)c(=O)oc2cc3occ(-c4ccccc4)c3cc12 | -27.8%
CCN1CCN(C(C(=O)NC2CCCC2)c2cc3c(cc2[N+](=O)[O-])OCO3)CC1 (stereo not drawn) | -1.51%
O=C1CN(C(=O)COc2ccc(F)cc2Br)c2ccccc2N1 | -29.9%
CCOc1ccc(-n2c(-c3ccccc3)nnc2-c2ccccc2)cc1 | -6.7%
CC(=O)c1ccc2noc(-c3cccc(F)c3)c2c1 | 2.79%
CC1OC(OCC2OC(Oc3c(-c4ccc(O)cc4)oc4cc(O)cc(O)c4c3=O)C(O)C(O)C2O)C(O)C(O)C1O (stereo not drawn) | 13.7%
Cc1nn(Cc2ccccc2)c(C)c1C(=O)OCC(=O)Nc1cccc(S(N)(=O)=O)c1 | -0.587%
c1ccc2[nH]c(CN3CCN(c4ncnc5c4oc4ccccc45)CC3)nc2c1 | -73.1%
Cc1ccc(NCc2nnc(SCC(=O)Nc3ncc(C)s3)n2CC2CCCO2)c(C)c1 (stereo not drawn) | -12.4%
Cc1cc(OCCN2CCCC2)ccc1[N+](=O)[O-].O=C(O)C(=O)O | -9.82%
COc1ccc(CCN2CCCC(CN(C)Cc3cccc(OC)c3)C2)cc1 (stereo not drawn) | -60.6%

Structure (SMILES) | hERG current change (%, negative = inhibition) at 10uM
CCOC(=O)c1ccc(NC(=O)CCCN2C(=O)NC3(CCCC3)C2=O)cc1 | -3.62%
Cc1ccc(O)c(-c2cc(-c3cccc(F)c3)n[nH]2)c1 | 23.6%
COc1ccc2c(c1)CC/C(=C/c1ccncc1)C2=O | -55.2%
CCOC(=O)N1CCN(Cc2nc(-c3ccc(Cl)cc3)no2)CC1 | -30.6%
O=C(C1CCCN(S(=O)(=O)c2ccc(Br)cc2)C1)N1CCOCC1 (stereo not drawn) | -13.8%
Cc1ccc(CSCc2nnc(SCC(=O)N3CCN(c4ccccc4)CC3)n2C)cc1 | -54%
O=C(CSc1nncn1-c1ccccc1)Nc1c(F)cccc1F | 3.19%
COc1ccc2cc3cc(C(=O)NCCCN4CCC(C)CC4)oc3nc2c1 | -58.5%
O=C1CSC(c2cn(-c3ccccc3)nc2-c2cccs2)N1Cc1ccccc1 (stereo not drawn) | -1.38%
COc1ccc(NC(=O)Cn2nnc(C(=O)NCc3ccc4c(c3)OCO4)c2N)cc1 | 18.4%
O=C(CSc1ccccc1)Nc1cccc(S(=O)(=O)N2CCOCC2)c1 | -25.4%
Cc1ccc(S(=O)(=O)NCc2cccnc2)cc1C(=O)N1CCCC1 | 20.3%
CCN(CC)CC#CCC(O)(c1ccccc1)c1ccccc1 | -25.1%
CN(C)S(=O)(=O)N1CCC(c2ccc(F)cc2)C(COc2ccc3c(c2)OCO3)C1 (stereo not drawn) | 10.2%
O=C(Nc1ncc2c(n1)CC(c1ccc(Cl)cc1)CC2=O)c1ccco1 (stereo not drawn) | -71.6%
CN1CCCC(CC2c3ccccc3Sc3ccccc32)C1.Cl.O (stereo not drawn) | -52.9%
Cc1ccccc1C(=O)Nc1ccccc1C(=O)NC1CC1 | 6.72%
C=CCn1c(SCc2ccc(C#N)cc2)nnc1-c1cccc(Cl)c1 | -72.7%
Cc1[nH]n(-c2ccc([N+](=O)[O-])cc2)c(=O)c1C=NCCN1CCN(C(=O)c2cccc(F)c2)CC1 | -73.4%
CCOC(=O)/C(=C/c1ccc(F)cc1)NC(C)=O | -7.91%
Cc1cnccc1CN(C)C(=O)CC1C(=O)NCCN1CC1CCCCC1 (stereo not drawn) | -4.59%
COc1ccccc1-c1c(C)nn2c(N3CCOCC3)cc(C)nc12 | 2.71%
O=C1NC(=O)C(CCc2ccncc2)(Cc2cccc(Cl)c2Cl)C(=O)N1c1ccc(Br)cc1 (stereo not drawn) | -11%

Structure (SMILES) | hERG current change (%, negative = inhibition) at 10uM
C/C(=N/NC(=O)CN1CCN(Cc2ccccc2Cl)CC1)c1ccco1 | -25.4%
COc1ccc(C(=O)N2CCC(n3nccc3NC(=O)C3CC3)CC2)c(OC)c1OC | 24.7%
CCCOc1ccccc1N/C(=N/c1nc(C)cc(C)n1)NC(=O)Nc1ccc(Cl)cc1 | -1.32%
OCCN1CCN(c2ncnc3c2c(-c2ccccc2)cn3-c2ccc(Br)cc2)CC1 | -15.2%
COc1ccccc1N1CCN(C(CNS(=O)(=O)c2cc(F)ccc2F)c2cccnc2)CC1 (stereo not drawn) | -35%
CCNc1nc2c(c(=O)n(C)c(=O)n2C)n1Cc1ccc(Cl)cc1 | -7.07%
O=C1NCN(c2ccccc2)C12CCNCC2 | 3.05%
O=C(CN1C(=O)c2ccccc2C1=O)NCCOc1ccccc1 | -2.09%
C=CCN1C(=O)c2ccc(C(=O)N(C)CC(=O)Nc3ccc(Br)cc3C)cc2C1=O | -52.5%
COc1cnc(-c2ccccc2)nc1OC | 12.4%
CCN1CCN(c2ccc(S(=O)(=O)N3CCOCC3)cc2NC(=O)c2ccccc2SC)CC1 | -60.1%
O=C(c1cc(COc2c(F)cccc2F)on1)N1CCN(C2CCCCC2)CC1 | -52%
Cc1ccccc1NC(=O)Cn1c(=O)sc2ccccc21 | -0.661%
Cc1ccc2nc(N(CCN(C)C)C(=O)/C=C/c3cccs3)sc2c1.Cl | -40.3%
CN(C)S(=O)(=O)Nc1cccc(-c2cn3c(n2)SCC3)c1 | 11.2%
Cc1ccnn1CCC(=O)N1CCCC(N2CCN(c3cccc(Cl)c3)CC2)C1 (stereo not drawn) | -30.3%
CCOc1ccc(S(=O)(=O)N2CCCCC2)cc1NC(=O)c1c(CC)noc1C | 11.8%
OCC1(Cc2ccc(F)cc2F)CCCN(Cc2ccc(Cl)cc2)C1 (stereo not drawn) | -74.6%
Clc1ccccc1Cn1c(/C=C/c2ccco2)nc2ccccc21 | 13.5%
S=C(NCc1ccco1)Nc1cccc(Cl)c1 | -6.16%
Cc1ccc2c(CN3CCN(CCO)CC3)cc(=O)oc2c1C | -15.5%
O=c1nc2n(c3c4c(sc13)CCC4)CCC2 | 5.51%
Cc1cccn2c(=O)c3cc(C(=O)NCCc4ccccc4)c(=N)n(CC4CCCO4)c3nc12 (stereo not drawn) | -82.3%

Structure (SMILES) | hERG current change (%, negative = inhibition) at 10uM
CC(C)Nc1nc(NC(C)(C)C)nc(Oc2ccc(=O)n(C)n2)n1 | -15.3%
CC1(c2ccccc2)NC(=O)N(CC(=O)Nc2nc(-c3ccccn3)cs2)C1=O (stereo not drawn) | 0.219%
COc1ccc(CCN=Cc2c(C)[nH]n(-c3ccc([N+](=O)[O-])cc3)c2=O)cc1OC | 16.4%
CCN1CCN(C2=C(NS(=O)(=O)c3ccc(NC(C)=O)cc3)C(=O)c3ccccc3C2=O)CC1 | 7.39%
c1csc(CNc2ncnc3sccc23)c1 | -20.3%
COc1ccc(Nc2nnc(Cc3ccccc3)c(=O)[nH]2)c(OC)c1 | 3.85%
COc1cccc(CCC(=O)N(C)C2CCCN(Cc3ccccc3F)C2)c1 (stereo not drawn) | -0.453%
CCN(C(=O)COC(=O)c1cc(-c2ccccc2)nn1-c1ccccc1)C1CCS(=O)(=O)C1 (stereo not drawn) | -12.8%
CCOc1ccc(C(C)NC(=O)c2ccccc2OCc2c(C)noc2C)cc1OCC (stereo not drawn) | -23.8%
O=C(Cc1ccc([N+](=O)[O-])cc1)N1CCN(Cc2ccc3c(c2)OCO3)CC1 | -45.5%
CC(C)(C)c1ccc(CS(=O)CC(O)CO)cc1 (stereo not drawn) | 19.3%
COc1ccc(N2CCN(C(C)C(=O)N(C)Cc3ccccc3)CC2)cc1 (stereo not drawn) | -17.3%
COc1ccc(C(=O)CSc2nnc(CNc3ccc(C)cc3C)n2Cc2ccco2)cc1 | 6.88%
Cc1cc(Cl)nc(Cl)c1C(=O)NC(=O)NCCC(C)C | 6.83%
Cc1ccc(SCCOCCN2CCOCC2)cc1.Cl | -1.55%
Cc1ccccc1S(=O)(=O)N(CC(O)CN1CCCCC1)c1ccccc1 (stereo not drawn) | -71.7%
O=C(CNC(=O)c1ccco1)OCc1ccc(C(=O)Oc2ccccc2)cc1 | -73.6%
O=C(CSc1ccc2nnc(-c3ccccc3)n2n1)NCc1ccc2c(c1)OCO2 | -80.3%
Cc1ccc2ncnc(Oc3ncccc3NC(=O)C(C)(C)C)c2c1 | 13.8%
CC1(c2nnc(-c3ccc(Cl)cc3)o2)CC(c2c(Cl)cccc2Cl)=NO1 (stereo not drawn) | 1.13%
Cc1[nH]c2ccccc2c1C(=O)CN1CCCC1 | 5.09%
